TEAD-YAP block: TEAD-YAP interaction inhibition, primary screen, TEAD-YAP interaction inhibitor project, luminescence, HEK-TIYL cells | AID 1259422, 2018 | inhibition, % at 9.12 µM | 640,000 compounds, 1.4% hits | TEAD-Gal4/YAP UAS-luciferase luminescence; in the data active means inhibition above about 32%;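 further: 0% = median of test compound wells and 100% = reference inhibitor wells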
FBW7 act: FBW7 E3 ligase activators, primary screen, biochemical, AlphaScreen, human | F-box/WD repeat-containing protein 7 (Homo sapiens), Q969H0 | AlphaScreen FBW7–phospho-cyclin E peptide binding, activator screen | normalized activity (activation), % at 26.1 µM | 650,000 compounds, 0.13% hits | AID 1259310, 2017; in the data active means normalized activity above about 1.9%;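 further: purified mutant Fbw7 with reduced substrate affinity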
MITF primary: MITF inhibitors, primary screen, biochemical, AlphaScreen, human | Microphthalmia-associated transcription factor (Homo sapiens), O75030 | AlphaScreen MITF homodimerization, bead proximity signal | inhibition, % at 2.6 µM | 650,000 compounds, 0.91% hits | AID 1259374, 2018; in the data active means inhibition above about 50%;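 further: 0% = vehicle wells with protein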
Target sequence (O75030 whole entry, looked up): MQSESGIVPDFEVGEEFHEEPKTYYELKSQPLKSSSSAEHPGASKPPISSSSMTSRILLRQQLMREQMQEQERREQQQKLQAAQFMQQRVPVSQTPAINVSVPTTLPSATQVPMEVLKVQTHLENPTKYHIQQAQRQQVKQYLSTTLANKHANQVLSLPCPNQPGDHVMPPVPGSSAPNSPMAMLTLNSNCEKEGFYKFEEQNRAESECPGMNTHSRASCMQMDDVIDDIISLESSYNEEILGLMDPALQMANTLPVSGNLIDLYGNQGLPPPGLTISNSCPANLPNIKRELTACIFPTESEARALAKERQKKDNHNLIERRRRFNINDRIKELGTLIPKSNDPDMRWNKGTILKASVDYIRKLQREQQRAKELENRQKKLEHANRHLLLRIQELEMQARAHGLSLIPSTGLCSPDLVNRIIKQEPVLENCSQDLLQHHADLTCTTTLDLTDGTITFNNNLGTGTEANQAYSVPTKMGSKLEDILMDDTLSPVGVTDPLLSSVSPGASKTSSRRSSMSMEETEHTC
GPR151 activ: activators of human GPR151, primary screen, cell-based, PathHunter beta-arrestin, luminescence; G-protein coupled receptor 151 (Homo sapiens), Q8TDV0; PathHunter beta-arrestin GPR151 cells; activation, % at 11.2 µM; 650,000 compounds, 1% hits; AID 1508602, 2020; in the data active means activation above about 4.9%;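 further: 0% = median of compound wells and 100% = cells with positive control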
MITF confirm: MITF inhibitors, retest of hits, confirmation, biochemical, AlphaScreen, triplicate | shares compounds with MITF primary | AlphaScreen MITF homodimerization, biotin/His-MITF beads | inhibition, % at 2.6 µM | 4,700 compounds, 16% hits;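 active means inhibition above a cutoff derived from the DMSO control wells, cut at about 28% in these data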;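 further: 0% = MITF dimer wells with DMSO only; inhibitors lower the bead chemiluminescence by keeping MITF from dimerizing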
AS interf DR: AlphaScreen optical interference compounds, dose response, counter-screen, biochemical, HTS. shares compounds with MITF primary. AlphaScreen optical interference counterscreen, cell-free. IC50, µM. 480 compounds, 6% hits; call rule not given here
AlphaScreen intf2: AlphaScreen optical interference compounds, counter-screen for MITF inhibitor project, biochemical, triplicate; 4,700 compounds, 7.6% hits; LysRS AlphaScreen counterscreen, signal interference; shares compounds with MITF primary; inhibition, % at 2.6 µM;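 active means inhibition above a cutoff derived from the DMSO control wells, cut at about 30% in these data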
Starred values were filed as active, the others as inactive. An excerpt weighted towards active compounds, which were near 3.4% of everything screened.

For COc1cccc(CN2CCN(Cc3ccc(OC)c(OC)c3OC)CC2)c1 the results were TEAD-YAP block 6.3, FBW7 act 0.0, MITF primary 66.0*, GPR151 activ -0.3, MITF confirm 3.3 and AlphaScreen intf2 14.3.
For Cc1cccc(CSc2nc3ccsc3c(=O)n2CCCC(=O)NCc2ccc3c(c2)OCO3)c1 the results were TEAD-YAP block -14.6, FBW7 act 0.0, MITF primary -8.4 and GPR151 activ -0.2.
For CN(C)CCOc1cccc(C(F)(F)F)c1 the results were TEAD-YAP block -1.3, FBW7 act -0.6, MITF primary 87.8*, GPR151 activ 1.8, MITF confirm 5.7 and AlphaScreen intf2 7.9.
`COc1ccc(Cl)cc1C(=O)Nc1ccc(Cl)c(-c2nc3c(ccc4ccccc43)o2)c1` gave TEAD-YAP block 6.2, FBW7 act -0.1, MITF primary -4.4 and GPR151 activ 0.9.
`O=C(NCc1ccc(F)cc1)C1CC(=O)N(c2ccc(F)cc2)C1` (centres undefined) gave TEAD-YAP block -4.4, FBW7 act 0.1, MITF primary 72.8*, GPR151 activ -0.8, MITF confirm 9.1 and AlphaScreen intf2 14.1.
Cc1ccc(-c2ncn(-c3ccc(Nc4ncc5ccc(-c6cnn(C)c6)cc5n4)cc3)n2)cn1 was read as TEAD-YAP block 20.3, FBW7 act 1.0, MITF primary 23.8 and GPR151 activ 0.1.
Screening FC(F)(F)c1cccc(NCc2cn3ccccc3n2)c1 returned TEAD-YAP block -24.4, FBW7 act -0.1, MITF primary 0.8 and GPR151 activ 0.3.
COCCOC(=O)C1=C(C)NC2=C(C(=O)CCC2)C1c1cccs1 (centres undefined) was read as TEAD-YAP block 4.3, FBW7 act 0.2, MITF primary 3.6 and GPR151 activ -1.8.
`COc1cc(CNc2cccc(C)c2)cc(OC)c1OC` gave TEAD-YAP block 15.4, FBW7 act 0.0, MITF primary 55.3*, GPR151 activ 2.2, MITF confirm -1.8 and AlphaScreen intf2 1.9.
For Cc1[nH]c2ccccc2c1SCCNC(=O)c1ccncc1 the results were TEAD-YAP block -1.5, FBW7 act -0.1, MITF primary 62.1*, GPR151 activ 0.0, MITF confirm 4.0 and AlphaScreen intf2 -7.1.
`CN(C)CCCN(CCCN(C)C)Cc1ccc(C(F)(F)F)cc1` gave TEAD-YAP block -1.7, FBW7 act -0.1, MITF primary 53.6*, GPR151 activ -0.4, MITF confirm -9.3 and AlphaScreen intf2 0.3.
For COc1ccc(/C=c2\sc3nc4ccccc4n3c2=O)cc1 the results were TEAD-YAP block 21.3, FBW7 act -0.1, MITF primary -1.9 and GPR151 activ 0.8.
Screening COc1ccc(Cl)cc1NS(=O)(=O)c1ccc(F)cc1 returned TEAD-YAP block -10.4, FBW7 act -0.2, MITF primary -13.2 and GPR151 activ -0.6.
`COc1ccccc1-c1ocnc1C(=O)Nc1ccccc1C(=O)N1CCCC1` gave TEAD-YAP block 6.5, FBW7 act 0.0, MITF primary 7.0 and GPR151 activ 0.0.
COc1cc2nc(CN(C)Cc3nccs3)nc(N)c2cc1OC was read as TEAD-YAP block 4.7, FBW7 act -0.3, MITF primary 72.6*, GPR151 activ 0.8, MITF confirm 47.7* and AlphaScreen intf2 100.2*.
Screening COc1cc(OC)cc(C(=O)N2CCN(Cc3cccnc3)CC2)c1 returned TEAD-YAP block 23.5, FBW7 act 0.5, MITF primary 65.8*, GPR151 activ -1.6, MITF confirm 7.7 and AlphaScreen intf2 17.6.
`Nc1c(C(=O)Nc2cc(Cl)cc(Cl)c2)sc2[nH]c(=O)c(C(=O)O)cc12` gave TEAD-YAP block -4.0, FBW7 act 0.1, MITF primary -5.6 and GPR151 activ -0.1.

Source: PubChem (The Scripps Research Institute Molecular Screening Center)
